# Assay results reported in PubChem BioAssay AID602242 (Southern Research Specialized Biocontainment Screening …, 2012).
# Measured potencies and affinities stand elsewhere. The source made the active and inactive calls. No rule for the calls is given here.
# Assay: cell-based, strain KU V3526, counter-screen (AID 602242)
# Conditions: VEEV strain V3526 infected cells, CPE inhibition; series mostly up to 50 µM
row,Compound,outcome
1,O=C(Oc1ccc2ccccc2c1Br)N1CCCCCC1,inactive
2,O=c1c2cc([N+](=O)[O-])ccc2nc(CN2CCN(c3ccccc3)CC2)n1-c1ccccc1F,inactive
